# Measured values reported in PubChem BioAssay (NCI).
# This is part of a sample that, as a whole, favours compounds with a hit. Of some 83,000 tested, about 20% had one in any assay.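 96-well plates, one dose, 48 hours. Percent growth reported; active if below 10.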 Unmarked numbers belong to inactive results. The source made the active and inactive calls.
# System: HL-60(TB) leukemia
# Assay: NCI-60 one-dose screen, 48 h (100 = growth as untreated, 0 = no growth, -100 = all killed)
# Settings: 10 µM unless noted
row,Compound,growth
1,O=C1C(Cl)=C(Nc2ccccn2)C(=O)c2ccccc21,72.9%
2,CCC(C)C1CCC(O)CC1 (stereo unspecified),99.3%
3,CC1(CO)CCCC12OCCO2 (stereo unspecified),105%
4,CCc1ccc(Oc2c(-c3ccc(OCc4ccc(Cl)cc4)cc3O)n[nH]c2C(F)(F)F)cc1,-6.99% (active)
5,CC(C)CC1NC(=O)C(CC(C)C)N(CO)C1=O (stereo unspecified),106%
6,O=C(CSc1nc(-c2ccccc2)[nH]c1S(=O)(=O)c1ccccc1)NC1CC1,101%
